Data: PubChem BioAssay
Activity calls are given as the source filed them.

Columns and labels:
[1] = test system: Plasmodium falciparum Sir2 (PF13_0152, Sir2A); test: Plasmodium falciparum Sir2A binding compounds – biochemical, small-molecule microarray, 635 nm fluorescence, primary screen (AID 1098); settings: fluorescence 635 nm, higher = more signal;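 further: score merges spot fluorescence intensity with its signal-to-noise ratio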
[2] = probe aDKK1 binding to arrayed compounds – biochemical, biotinylated probe, 635/667 nm fluorescence, primary screen (AID 1099); settings: small-molecule microarray, higher = more signal;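 further: score merges 667nm spot fluorescence with signal to noise across triplicate slides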
[3] = probe aCHRDL2 binding to arrayed compounds – biochemical, biotinylated probe, 635/667 nm fluorescence, primary screen (AID 1100); settings: small-molecule microarray, higher = more signal
[4] = change in splice reporter luminescence, either direction, cell-based, HEK293, spliceosome inhibition project, primary screen (AID 1101); settings: HEK293 splicing luciferase reporter, 24 h, higher = more signal, called active from +8 up or from −8 down;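 further: HEK293 cells carrying a splicing-competent luciferase reporter gene; test concentration not given here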
[5] = target: Fibroblast growth factor 10 (Homo sapiens) (UniProt O15520); test: compounds binding fibroblast growth factor 10 – biochemical, small-molecule microarray, 635 nm fluorescence, primary screen (AID 1102); settings: FGF10 binding, fluorescence 635 nm, higher = more signal
[6] = test system: glycogen synthase kinase-3 (GSK3A per assay name; protocol says GSK3B); test: compounds binding glycogen synthase kinase-3 – biochemical, small-molecule microarray, 635 nm fluorescence, GSK3A, primary screen (AID 1103); settings: fluorescence 635 nm, higher = more signal; further: the record names both GSK3A and GSK3B
[7] = target: Epidermal growth factor receptor (Homo sapiens) (UniProt P00533); test: compounds binding epidermal growth factor receptor – biochemical, small-molecule microarray, 635 nm fluorescence, primary screen (AID 1104); settings: EGFR binding, higher = more signal;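 further: score merges 667 nm emission intensity with spot signal to noise over triplicate slides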
[8] = target: Follistatin-related protein 3 (Homo sapiens) (UniProt O95633); test: compounds binding follistatin-related protein 3 – biochemical, small-molecule microarray, 635 nm fluorescence, primary screen (AID 1105); settings: FSTL3 binding, higher = more signal;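 further: score merges emission near 667 nm and signal to noise per printed spot across three slides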
[9] = target: Dickkopf-related protein 1 (Homo sapiens) (UniProt O94907); test: small molecules binding DKK1 protein – biochemical, small-molecule microarray, 635 nm fluorescence scan, primary screen (AID 1106); settings: higher = more signal;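 further: score merges emission near 667 nm with signal to noise over three replicate slides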
[10] = test system: Inhibin beta A chain (activin A); test: small molecules binding activin A – biochemical, small-molecule microarray, 635 nm fluorescence scan, primary screen (AID 1107); settings: INHBA, higher = more signal;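 further: mouse activin A protein probed at 4.33 µg/mL on printed slides; score merges bound-protein fluorescence near 667 nm with spot signal-to-noise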
[11] = test system: Human papillomavirus type 1a protein E7 (residues 44-93); test: small molecules binding HPV E7 44-93 – biochemical, small-molecule microarray, residues 44-93, 635 nm fluorescence, primary screen (AID 1108); settings: fluorescence 635 nm, higher = more signal;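 further: E7 fragment applied at 1 µg/mL in TBST for 1 h at 4 C; score combines spot fluorescence with its signal to noise ratio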
[12] = hepatitis C replication reporter changes, two-sided – Huh7 cells, luciferase reporter, HCV replication inhibitor project, primary screen (AID 1109); settings: Huh7 HCV replicon luciferase reporter, 48 h; higher = more signal;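 further: huh7 hepatoma cells harbouring a luciferase neomycin HCV replicon reporter; luciferase luminescence as measure of HCV replicon replication; test concentration not given here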
[13] = target: Left-right determination factor 2 (Homo sapiens) (UniProt O00292); test: small molecules binding LEFTY2 protein – biochemical, small-molecule microarray, 635 nm fluorescence scan, primary screen (AID 1110); settings: higher = more signal
[14] = target: Calmodulin-1 (Homo sapiens) (UniProt P0DP23); test: small molecules binding calmodulin-1 with EGTA – biochemical, small-molecule microarray, Cy5-labelled CALM1, profiling panel (AID 1111); settings: Cy5-CALM1 binding fluorescence, higher = more signal;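 further: labelled calmodulin applied in Tris saline Tween buffer holding calcium plus EGTA and DTT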
[15] = target: Calmodulin-1 (Homo sapiens) (UniProt P0DP23); test: small molecules binding Ca-loaded calmodulin-1 – biochemical, small-molecule microarray, Cy5-labelled CALM1, plus calcium, artefact control for SMM control-protein annotation, profiling panel (AID 1112); settings: Cy5-CALM1 binding fluorescence, higher = more signal;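 further: score merges spot fluorescence with signal to noise from triplicate slides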
[16] = probe aWnt5a binding to arrayed compounds – biochemical, biotinylated probe, 635/667 nm fluorescence, primary screen (AID 1113); settings: small-molecule microarray, higher = more signal;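 further: score merges 667 nm fluorescence intensity with signal-to-noise per printed feature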
[17] = probe aShh binding to arrayed compounds – biochemical, biotinylated probe, 635/667 nm fluorescence, primary screen (AID 1114); settings: small-molecule microarray, higher = more signal;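 further: probe is biotin-labelled aShh protein from a stem cell growth factor screen; measures binding of labelled protein to compounds printed on the slide; score merges feature fluorescence at 667 nm with signal-to-noise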
[18] = probe aNog binding to arrayed compounds – biochemical, biotinylated probe, 635/667 nm fluorescence, primary screen (AID 1115); settings: small-molecule microarray, higher = more signal;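 further: probe is biotinylated aNog protein used at 0.15 µg/mL for 1 h at 4 C; z-score combines 667 nm fluorescence of each spot with its signal to noise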
[19] = target: Torsin-1A-interacting protein 1 (Homo sapiens) (UniProt Q5JTV8); test: compound microarray binding of lysate hLAP1 – cell lysate, small-molecule microarray, COS7 lysate, 635/667 nm fluorescence, primary screen (AID 1116); settings: 635 nm fluorescence, higher = more signal
[20] = target: Alpha-bungarotoxin (Bungarus multicinctus) (UniProt P60615); test: compounds binding labelled alpha-BTX control protein – biochemical, small-molecule microarray, Alexa647 label, 635/667 nm fluorescence, artefact control for SMM control protein annotation, profiling panel (AID 1117); settings: alpha-BTX-A647 binding fluorescence, higher = more signal
Chain of Alpha-bungarotoxin (Bungarus multicinctus) (P60615 whole entry, looked up): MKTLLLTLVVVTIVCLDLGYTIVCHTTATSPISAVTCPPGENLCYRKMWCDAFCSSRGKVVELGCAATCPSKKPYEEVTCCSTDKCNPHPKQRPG

Chain of Follistatin-related protein 3 (Homo sapiens) (O95633 whole entry, looked up): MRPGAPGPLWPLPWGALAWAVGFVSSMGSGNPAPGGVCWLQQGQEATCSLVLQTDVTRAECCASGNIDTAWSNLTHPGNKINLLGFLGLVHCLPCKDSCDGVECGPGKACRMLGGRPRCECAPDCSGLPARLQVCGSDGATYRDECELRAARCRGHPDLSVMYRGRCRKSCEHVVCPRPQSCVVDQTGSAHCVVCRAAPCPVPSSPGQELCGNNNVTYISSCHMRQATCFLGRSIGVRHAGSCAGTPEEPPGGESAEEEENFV
Chain of Dickkopf-related protein 1 (Homo sapiens) (O94907 whole entry, looked up): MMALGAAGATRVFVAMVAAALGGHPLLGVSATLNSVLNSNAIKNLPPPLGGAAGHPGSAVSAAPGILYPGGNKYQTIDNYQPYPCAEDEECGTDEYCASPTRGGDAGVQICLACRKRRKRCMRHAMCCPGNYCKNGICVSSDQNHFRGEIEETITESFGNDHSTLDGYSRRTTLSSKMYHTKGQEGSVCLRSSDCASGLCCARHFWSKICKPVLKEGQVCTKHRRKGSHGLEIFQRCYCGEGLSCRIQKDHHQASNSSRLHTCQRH
Chain of Epidermal growth factor receptor (Homo sapiens) (P00533 whole entry, looked up): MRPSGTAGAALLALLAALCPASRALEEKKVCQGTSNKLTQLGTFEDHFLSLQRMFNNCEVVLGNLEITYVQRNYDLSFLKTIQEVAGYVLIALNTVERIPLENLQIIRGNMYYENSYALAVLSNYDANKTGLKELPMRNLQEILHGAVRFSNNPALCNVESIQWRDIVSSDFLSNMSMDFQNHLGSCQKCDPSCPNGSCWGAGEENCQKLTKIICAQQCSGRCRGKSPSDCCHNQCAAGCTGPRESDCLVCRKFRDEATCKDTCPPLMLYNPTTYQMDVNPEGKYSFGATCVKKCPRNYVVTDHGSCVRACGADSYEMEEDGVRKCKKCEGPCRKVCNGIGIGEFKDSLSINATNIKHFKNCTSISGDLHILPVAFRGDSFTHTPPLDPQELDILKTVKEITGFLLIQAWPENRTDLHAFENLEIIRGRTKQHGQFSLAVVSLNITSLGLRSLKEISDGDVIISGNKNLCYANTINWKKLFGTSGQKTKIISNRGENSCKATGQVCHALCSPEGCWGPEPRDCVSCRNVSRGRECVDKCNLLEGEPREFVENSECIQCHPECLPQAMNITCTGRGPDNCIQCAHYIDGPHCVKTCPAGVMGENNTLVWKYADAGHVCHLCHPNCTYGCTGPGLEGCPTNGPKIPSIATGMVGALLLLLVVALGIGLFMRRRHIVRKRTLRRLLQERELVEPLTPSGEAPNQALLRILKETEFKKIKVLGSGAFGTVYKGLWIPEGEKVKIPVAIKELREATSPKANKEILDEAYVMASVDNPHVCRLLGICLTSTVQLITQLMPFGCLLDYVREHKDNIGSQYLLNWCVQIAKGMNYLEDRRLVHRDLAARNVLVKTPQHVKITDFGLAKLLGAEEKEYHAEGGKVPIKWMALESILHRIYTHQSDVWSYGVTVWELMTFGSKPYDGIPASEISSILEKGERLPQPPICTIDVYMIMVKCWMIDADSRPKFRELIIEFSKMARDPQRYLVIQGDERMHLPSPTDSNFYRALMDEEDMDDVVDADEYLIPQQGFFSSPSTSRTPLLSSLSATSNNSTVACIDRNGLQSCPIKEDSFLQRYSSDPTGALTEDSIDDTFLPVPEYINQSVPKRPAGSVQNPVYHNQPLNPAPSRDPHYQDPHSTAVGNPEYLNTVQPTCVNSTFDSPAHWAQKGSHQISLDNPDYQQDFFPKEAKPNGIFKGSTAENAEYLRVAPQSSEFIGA
Chain of Torsin-1A-interacting protein 1 (Homo sapiens) (Q5JTV8 whole entry, looked up): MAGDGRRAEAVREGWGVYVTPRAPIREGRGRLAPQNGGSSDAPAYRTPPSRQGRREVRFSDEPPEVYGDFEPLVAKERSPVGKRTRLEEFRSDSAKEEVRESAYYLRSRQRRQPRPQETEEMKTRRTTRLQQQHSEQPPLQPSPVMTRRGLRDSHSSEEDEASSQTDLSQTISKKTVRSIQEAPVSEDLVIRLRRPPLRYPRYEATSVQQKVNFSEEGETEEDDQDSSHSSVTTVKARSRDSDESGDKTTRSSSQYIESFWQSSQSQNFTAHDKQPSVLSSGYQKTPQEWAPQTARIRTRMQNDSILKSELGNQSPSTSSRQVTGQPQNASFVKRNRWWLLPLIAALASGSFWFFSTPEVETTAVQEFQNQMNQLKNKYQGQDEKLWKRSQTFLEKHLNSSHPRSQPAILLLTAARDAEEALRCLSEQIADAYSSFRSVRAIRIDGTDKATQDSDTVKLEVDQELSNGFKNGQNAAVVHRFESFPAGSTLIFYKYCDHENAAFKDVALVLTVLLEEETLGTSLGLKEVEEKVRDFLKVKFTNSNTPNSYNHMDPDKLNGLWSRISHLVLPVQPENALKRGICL
Chain of Left-right determination factor 2 (Homo sapiens) (O00292 whole entry, looked up): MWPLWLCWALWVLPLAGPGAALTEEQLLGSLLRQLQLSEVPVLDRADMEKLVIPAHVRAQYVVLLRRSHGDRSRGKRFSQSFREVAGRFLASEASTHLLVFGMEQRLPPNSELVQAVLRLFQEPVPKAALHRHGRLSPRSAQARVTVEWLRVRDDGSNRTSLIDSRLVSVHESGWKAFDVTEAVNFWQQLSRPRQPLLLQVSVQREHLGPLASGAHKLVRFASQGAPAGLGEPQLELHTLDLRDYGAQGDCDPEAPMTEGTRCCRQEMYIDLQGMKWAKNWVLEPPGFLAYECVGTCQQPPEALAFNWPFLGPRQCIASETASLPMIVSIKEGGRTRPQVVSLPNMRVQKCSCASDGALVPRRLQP
Chain of Fibroblast growth factor 10 (Homo sapiens) (O15520 whole entry, looked up): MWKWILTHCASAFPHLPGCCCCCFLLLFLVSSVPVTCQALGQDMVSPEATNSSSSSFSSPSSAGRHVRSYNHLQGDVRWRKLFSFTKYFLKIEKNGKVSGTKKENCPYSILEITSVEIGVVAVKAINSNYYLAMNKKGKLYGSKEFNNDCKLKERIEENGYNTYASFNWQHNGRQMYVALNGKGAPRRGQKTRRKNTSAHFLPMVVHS

| Compound | composite z-score [1] | composite z-score [2] | composite z-score [3] | z-score [4] | composite z-score [5] | composite z-score [6] | composite z-score [7] | composite z-score [8] | composite z-score [9] | composite z-score [10] | composite z-score [11] | z-score [12] | composite z-score [13] | composite z-score [14] | composite z-score [15] | composite z-score [16] | composite z-score [17] | composite z-score [18] | composite z-score [19] | composite z-score [20] |
| --- | --- | --- | --- | --- | --- | --- | --- | --- | --- | --- | --- | --- | --- | --- | --- | --- | --- | --- | --- | --- |
| O=C(NCc1ccccc1)[C@@]1(Cc2ccccc2)N=C(c2ccc(OCCCO)cc2)O[C@H]1c1ccccc1 | 0.652 | 1.15 | 1.23 | 0.915 (inactive) | 0.366 | 0.3 | -0.47 | 0.448 | -0.996 | 0.425 | 1.11 | -2.57 | -0.699 | 2.36 | 1.09 | 0.055 | -0.181 | 1.36 | 2.02 | 1.1 |
| C=CCN(Cc1ccccc1)C(=O)C(c1cccs1)N(CCOCCO)C(=O)/C=C\C(=O)O (stereo not given) | 0.342 | 0.179 | 0.251 | -1.62 (inactive) | -2.23 | -0.869 | -2.04 | -1.27 | -2.6 | -2.43 | -0.762 | 0.448 | -2.24 | -0.512 | 0.446 | -0.256 | -0.0035 | -0.0712 | -1.45 | -1.82 |
| COC(=O)C=C(CC(O)c1cccc(Cl)c1)OC (stereo not given) | -0.02 | 1.5 | 0.48 | -1.12 (inactive) | 0.182 | -0.134 | -0.485 | -0.374 | -0.186 | 1.14 | -0.734 | -0.923 | -0.17 | 1.27 | 1.01 | 0.23 | 0.506 | 1.93 | 1.99 | 1.51 |
| CCCC[C@H]1OB(O)C[C@H]2C1=C(COc1ccccc1)C[C@H]1C(=O)N(C)C(=O)[C@H]12 | -0.328 | 0.0763 | -0.442 | 0.377 (inactive) | 0.429 | -0.0785 | 0.447 | 0.43 | 0.439 | 0.741 | -0.121 | -0.271 | 0.283 | -0.515 | -0.255 | 0.0438 | 0.0899 | -0.106 | 0.101 | 0.0648 |
| O=C1OCCC/C=C\[C@H]2OC34C=CCN(CCN5CCOCC5)C(=O)[C@H]3N(CCCO)C(=O)[C@@H]4C12 (stereo not given in full) | 1.37 | -0.199 | 0.0663 | 0.106 (inactive) | 0.0487 | -0.0632 | -0.708 | -0.621 | -0.298 | 0.576 | -0.941 | -0.61 | -0.27 | -1.01 | -0.147 | -0.18 | -0.26 | -0.23 | 1.05 | 1.19 |
| CC(=O)NCCCC[C@@H]1NC(=O)[C@@H]2C[C@H](C(=O)NCCCCCCNC(=O)CS)[C@H](c3cccc(OCCO)c3)N2C1=O | 1.76 | -0.0828 | 0.466 | -0.289 (inactive) | 0.639 | 1.12 | 0.37 | 0.325 | 0.791 | 0.388 | 0.517 | -0.938 | 0.221 | 0.572 | 0.361 | 0.0004 | -0.142 | -0.196 | 0.16 | 0.505 |
| CCCCC=C[C@@H](NC(=O)Oc1cccc(C(F)(F)F)c1)c1ccccc1 | 0.495 | 1.45 | 0.879 | -1.75 (inactive) | 1.09 | 0.992 | 0.185 | 0.719 | -0.432 | 1.16 | 1.18 | -1.07 | -0.143 | 1.85 | 1.11 | 1.04 | 1.97 | 0.59 | 0.503 | 1.62 |
| CN(C)C(=O)[C@@]1(Cc2ccccc2CN=[N+]=[N-])N=C(c2ccc(OCCCO)cc2)O[C@H]1c1ccccc1 | 1.67 | -0.274 | 1.01 | 0.249 (inactive) | 1.21 | 0.585 | -0.333 | -0.283 | -0.766 | 0.823 | 0.993 | -2.96 | -0.498 | 0.691 | 0.46 | 0.0077 | -0.0243 | 1.83 | 1.43 | 1.33 |
| O=C1OCCC=C[C@H]2OC34C=CCN(CCN5CCOCC5)C(=O)[C@H]3N(CCCCCCO)C(=O)[C@@H]4C12 (stereo not given in full) | 0.813 | -0.5 | -0.35 | 0.418 (inactive) | -0.306 | -0.225 | -0.71 | -0.351 | -0.292 | 0.191 | -0.149 | -0.135 | -0.0529 | -0.304 | -1.07 | -0.178 | -0.289 | -0.484 | 0.551 | -0.288 |
| COc1ccc(C(O)C2C=CC3C(=O)NC(=O)C3N2Nc2ccccn2)c2ccccc12 (stereo not given) | 0.157 | 0.046 | 0.108 | 0.841 (inactive) | 0.392 | -0.39 | 0.307 | 0.16 | 0.378 | 0.804 | -0.266 | 0.307 | 0.315 | -0.0051 | -0.194 | -0.219 | 0.147 | -0.0863 | -0.259 | 0.172 |
| COc1ccc(C#Cc2ccc3c(c2)[C@]2(C(=O)N3)[C@H](c3ccccc3OCCO)N3[C@H](c4ccccc4)[C@H](c4ccccc4)OC(=O)[C@H]3[C@@H]2C(=O)O)cc1 | 1.26 | 0.734 | 0.142 | -2.14 (inactive) | 1.4 | 1.21 | 0.319 | 0.98 | 0.126 | 0.54 | 1.42 | -2.87 | 0.186 | 1.22 | 1.05 | 0.0932 | 0.0037 | 1.52 | 1.77 | 1.67 |
